Measurements as given in the supplement of paper PMC11732987, “Enantioselective OTUD7B fragment discovery through chemoproteomics screening and high-throughput optimisation” (Communications Chemistry, 2025).

How the values were obtained:
Assay in all cases: log2 ratio of Biotin-Ahx-Ub-VS probe labelling (fragment/DMSO); higher = less target engagement (more negative = stronger competition), active = hit call of the paper (q ≤ 0.05, log2 ratio ≤ -1)
Conditions in all cases: compound concentration: 200 uM; treatment time: 3 h
USP34 = USP34 (UniProt Q70CQ2)
Sequence of USP34 (Q70CQ2 whole entry, the tested form may be a part): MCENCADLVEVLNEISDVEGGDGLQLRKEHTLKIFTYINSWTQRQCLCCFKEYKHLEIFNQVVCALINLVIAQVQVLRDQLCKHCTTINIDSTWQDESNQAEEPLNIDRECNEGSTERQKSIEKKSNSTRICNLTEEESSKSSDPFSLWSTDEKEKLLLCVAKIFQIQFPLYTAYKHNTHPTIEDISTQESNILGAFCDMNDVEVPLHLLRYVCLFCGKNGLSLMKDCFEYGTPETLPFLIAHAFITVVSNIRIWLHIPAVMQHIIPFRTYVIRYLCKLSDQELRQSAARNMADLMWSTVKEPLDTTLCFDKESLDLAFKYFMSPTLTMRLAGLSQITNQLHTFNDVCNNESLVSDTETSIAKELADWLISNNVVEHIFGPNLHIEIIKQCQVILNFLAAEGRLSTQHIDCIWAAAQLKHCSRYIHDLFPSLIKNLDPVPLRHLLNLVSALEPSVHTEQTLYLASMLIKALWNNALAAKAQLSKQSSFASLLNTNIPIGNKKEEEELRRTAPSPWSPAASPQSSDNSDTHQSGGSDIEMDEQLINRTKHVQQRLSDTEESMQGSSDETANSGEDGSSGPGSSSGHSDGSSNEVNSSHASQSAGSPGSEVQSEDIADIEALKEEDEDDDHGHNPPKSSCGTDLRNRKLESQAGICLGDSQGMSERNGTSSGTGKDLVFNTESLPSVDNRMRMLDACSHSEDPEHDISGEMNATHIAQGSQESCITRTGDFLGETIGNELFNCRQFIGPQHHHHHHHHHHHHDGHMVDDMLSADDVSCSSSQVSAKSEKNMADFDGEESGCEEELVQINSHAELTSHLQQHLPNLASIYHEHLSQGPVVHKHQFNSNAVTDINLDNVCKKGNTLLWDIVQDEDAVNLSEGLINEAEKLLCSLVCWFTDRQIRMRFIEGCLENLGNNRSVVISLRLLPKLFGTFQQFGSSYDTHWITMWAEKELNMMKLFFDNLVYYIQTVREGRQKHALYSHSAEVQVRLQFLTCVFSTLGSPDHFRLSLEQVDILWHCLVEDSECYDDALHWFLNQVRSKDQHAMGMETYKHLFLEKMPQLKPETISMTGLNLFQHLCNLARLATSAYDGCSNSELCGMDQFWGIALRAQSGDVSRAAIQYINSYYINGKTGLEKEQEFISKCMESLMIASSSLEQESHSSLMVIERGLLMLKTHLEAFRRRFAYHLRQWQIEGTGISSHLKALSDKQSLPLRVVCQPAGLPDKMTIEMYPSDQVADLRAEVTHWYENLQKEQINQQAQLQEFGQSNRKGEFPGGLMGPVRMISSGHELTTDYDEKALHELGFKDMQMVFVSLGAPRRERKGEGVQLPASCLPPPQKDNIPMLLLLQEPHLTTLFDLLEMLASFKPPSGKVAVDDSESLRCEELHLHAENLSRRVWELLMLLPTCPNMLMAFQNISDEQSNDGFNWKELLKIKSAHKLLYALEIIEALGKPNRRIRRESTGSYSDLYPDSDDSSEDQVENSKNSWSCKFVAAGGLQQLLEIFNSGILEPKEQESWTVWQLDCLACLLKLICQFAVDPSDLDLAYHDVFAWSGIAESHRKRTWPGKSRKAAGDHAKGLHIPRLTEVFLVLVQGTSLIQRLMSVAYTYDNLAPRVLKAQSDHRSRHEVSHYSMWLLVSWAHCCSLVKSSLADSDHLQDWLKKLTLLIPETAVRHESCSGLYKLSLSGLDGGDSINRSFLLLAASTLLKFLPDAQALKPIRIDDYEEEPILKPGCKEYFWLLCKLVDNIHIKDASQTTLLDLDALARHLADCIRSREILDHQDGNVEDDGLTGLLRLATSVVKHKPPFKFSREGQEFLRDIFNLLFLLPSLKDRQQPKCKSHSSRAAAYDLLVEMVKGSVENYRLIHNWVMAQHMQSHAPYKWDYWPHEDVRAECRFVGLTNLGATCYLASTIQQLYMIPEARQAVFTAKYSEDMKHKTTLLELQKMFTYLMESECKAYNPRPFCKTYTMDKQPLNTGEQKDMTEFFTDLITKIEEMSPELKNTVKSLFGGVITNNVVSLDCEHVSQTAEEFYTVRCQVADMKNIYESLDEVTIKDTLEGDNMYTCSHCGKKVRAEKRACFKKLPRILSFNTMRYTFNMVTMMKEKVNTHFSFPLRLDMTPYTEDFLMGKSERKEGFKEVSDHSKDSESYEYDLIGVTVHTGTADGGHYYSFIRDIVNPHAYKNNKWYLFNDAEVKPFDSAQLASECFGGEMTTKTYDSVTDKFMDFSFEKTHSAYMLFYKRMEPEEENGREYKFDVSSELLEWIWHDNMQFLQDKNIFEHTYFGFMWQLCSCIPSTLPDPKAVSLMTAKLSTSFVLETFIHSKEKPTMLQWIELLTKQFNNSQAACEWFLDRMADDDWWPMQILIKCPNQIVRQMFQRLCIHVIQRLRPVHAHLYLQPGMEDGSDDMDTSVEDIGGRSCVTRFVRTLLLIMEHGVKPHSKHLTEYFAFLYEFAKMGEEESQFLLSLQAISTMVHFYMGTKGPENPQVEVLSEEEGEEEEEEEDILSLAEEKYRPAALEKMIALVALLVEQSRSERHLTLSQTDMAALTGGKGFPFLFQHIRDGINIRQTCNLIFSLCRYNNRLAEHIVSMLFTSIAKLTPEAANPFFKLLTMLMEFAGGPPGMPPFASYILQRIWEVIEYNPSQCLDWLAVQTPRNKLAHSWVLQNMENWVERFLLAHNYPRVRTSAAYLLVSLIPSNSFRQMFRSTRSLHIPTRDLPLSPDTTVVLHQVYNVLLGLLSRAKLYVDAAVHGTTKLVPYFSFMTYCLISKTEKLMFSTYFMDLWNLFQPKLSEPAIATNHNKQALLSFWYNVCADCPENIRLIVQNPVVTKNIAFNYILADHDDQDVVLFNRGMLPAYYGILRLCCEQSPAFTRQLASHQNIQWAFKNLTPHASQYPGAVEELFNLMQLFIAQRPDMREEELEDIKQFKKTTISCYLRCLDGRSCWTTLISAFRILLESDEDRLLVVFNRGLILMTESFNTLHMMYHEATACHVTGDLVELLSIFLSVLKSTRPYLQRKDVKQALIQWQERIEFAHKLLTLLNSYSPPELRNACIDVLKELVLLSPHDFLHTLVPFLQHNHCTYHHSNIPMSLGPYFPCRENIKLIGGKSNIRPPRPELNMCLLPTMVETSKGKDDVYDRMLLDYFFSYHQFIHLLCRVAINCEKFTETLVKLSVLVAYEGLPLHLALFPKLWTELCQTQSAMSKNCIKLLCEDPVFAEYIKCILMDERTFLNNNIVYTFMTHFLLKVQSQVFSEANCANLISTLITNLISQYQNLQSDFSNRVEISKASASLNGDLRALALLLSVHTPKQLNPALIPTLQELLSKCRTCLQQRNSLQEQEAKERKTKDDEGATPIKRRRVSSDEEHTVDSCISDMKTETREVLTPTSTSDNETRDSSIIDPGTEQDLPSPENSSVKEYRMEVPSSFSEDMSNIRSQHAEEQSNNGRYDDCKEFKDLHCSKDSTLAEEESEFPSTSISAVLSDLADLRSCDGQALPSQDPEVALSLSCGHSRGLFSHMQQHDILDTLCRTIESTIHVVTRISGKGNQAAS
Method in brief: (§1)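 Average log2 ratios of fragment over vehicle were obtained by unpaired t-test from global-median-normalised Spectronaut label-free quantities. Proteins with ≥2 unique peptides were included. HEK293T lysate (495 µg per sample) was treated in triplicate with fragment at 200 µM or vehicle for 3 h, then with Biotin-Ahx-Ub-VS at 0.5 µM final for 1 h, and labelled DUBs were NeutrAvidin-enriched and run by diaPASEF LC-MS/MS.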

USP36 = target: T1, USP36 (UniProt Q9P275)
T1 sequence (whole entry): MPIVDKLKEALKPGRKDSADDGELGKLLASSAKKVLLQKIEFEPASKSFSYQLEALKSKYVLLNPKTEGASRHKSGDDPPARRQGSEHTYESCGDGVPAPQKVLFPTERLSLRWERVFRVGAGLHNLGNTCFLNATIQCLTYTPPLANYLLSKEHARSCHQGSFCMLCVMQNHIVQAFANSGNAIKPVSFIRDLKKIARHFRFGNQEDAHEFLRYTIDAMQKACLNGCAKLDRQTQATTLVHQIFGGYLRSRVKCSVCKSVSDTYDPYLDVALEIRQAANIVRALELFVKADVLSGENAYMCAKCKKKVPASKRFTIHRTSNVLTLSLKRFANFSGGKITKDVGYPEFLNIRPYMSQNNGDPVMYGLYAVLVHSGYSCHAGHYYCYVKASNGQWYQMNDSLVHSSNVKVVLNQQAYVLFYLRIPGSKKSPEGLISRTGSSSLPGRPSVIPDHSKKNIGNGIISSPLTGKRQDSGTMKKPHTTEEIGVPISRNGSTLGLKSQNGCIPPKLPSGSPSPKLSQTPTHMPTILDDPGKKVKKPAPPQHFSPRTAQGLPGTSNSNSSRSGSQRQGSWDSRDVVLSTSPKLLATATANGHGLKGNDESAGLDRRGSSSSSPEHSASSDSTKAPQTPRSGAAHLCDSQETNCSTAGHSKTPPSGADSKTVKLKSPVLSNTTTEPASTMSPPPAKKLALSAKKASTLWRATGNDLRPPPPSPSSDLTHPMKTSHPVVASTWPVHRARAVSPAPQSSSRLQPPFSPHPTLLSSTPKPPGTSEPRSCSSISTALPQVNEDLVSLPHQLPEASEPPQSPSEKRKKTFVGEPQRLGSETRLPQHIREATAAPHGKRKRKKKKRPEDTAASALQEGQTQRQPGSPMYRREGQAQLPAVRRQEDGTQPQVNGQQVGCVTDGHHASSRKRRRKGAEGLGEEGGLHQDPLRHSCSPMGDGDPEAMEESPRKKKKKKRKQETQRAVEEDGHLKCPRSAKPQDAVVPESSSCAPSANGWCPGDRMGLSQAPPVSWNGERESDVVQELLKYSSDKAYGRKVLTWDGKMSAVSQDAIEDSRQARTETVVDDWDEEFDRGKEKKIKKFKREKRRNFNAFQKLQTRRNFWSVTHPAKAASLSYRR
Method in brief: as §1

USP38 = target: T2, USP38 (UniProt Q8NB14)
T2 sequence (whole entry): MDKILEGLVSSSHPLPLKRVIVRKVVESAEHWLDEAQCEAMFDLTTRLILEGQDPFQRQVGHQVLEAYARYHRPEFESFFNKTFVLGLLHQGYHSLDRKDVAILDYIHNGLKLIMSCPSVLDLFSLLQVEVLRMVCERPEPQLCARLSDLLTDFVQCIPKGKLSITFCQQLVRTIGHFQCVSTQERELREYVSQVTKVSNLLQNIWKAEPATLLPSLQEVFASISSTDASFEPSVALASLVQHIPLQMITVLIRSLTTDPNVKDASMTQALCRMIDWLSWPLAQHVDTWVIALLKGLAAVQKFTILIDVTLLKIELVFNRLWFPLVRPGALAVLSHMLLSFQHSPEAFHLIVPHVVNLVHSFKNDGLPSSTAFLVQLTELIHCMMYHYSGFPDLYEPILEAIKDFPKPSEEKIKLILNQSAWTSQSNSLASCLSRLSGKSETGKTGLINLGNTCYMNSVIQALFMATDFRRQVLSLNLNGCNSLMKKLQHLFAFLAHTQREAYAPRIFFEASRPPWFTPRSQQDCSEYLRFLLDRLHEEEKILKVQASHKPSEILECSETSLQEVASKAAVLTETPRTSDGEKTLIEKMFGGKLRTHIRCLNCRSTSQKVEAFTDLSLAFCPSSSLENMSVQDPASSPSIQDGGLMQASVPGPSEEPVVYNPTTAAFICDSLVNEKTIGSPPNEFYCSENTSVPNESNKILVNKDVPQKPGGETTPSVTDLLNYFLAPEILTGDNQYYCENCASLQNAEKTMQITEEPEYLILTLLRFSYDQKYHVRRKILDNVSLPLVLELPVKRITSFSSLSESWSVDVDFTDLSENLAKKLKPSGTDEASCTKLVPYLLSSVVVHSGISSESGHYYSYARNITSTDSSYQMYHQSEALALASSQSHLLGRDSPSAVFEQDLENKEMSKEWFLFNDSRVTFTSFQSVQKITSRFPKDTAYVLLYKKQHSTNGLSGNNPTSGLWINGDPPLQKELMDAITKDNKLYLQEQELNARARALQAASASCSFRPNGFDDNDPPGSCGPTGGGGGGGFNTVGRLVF
Method in brief: as §1

USP39 = target: T3, USP39 (UniProt Q53GS9)
T3 sequence (whole entry): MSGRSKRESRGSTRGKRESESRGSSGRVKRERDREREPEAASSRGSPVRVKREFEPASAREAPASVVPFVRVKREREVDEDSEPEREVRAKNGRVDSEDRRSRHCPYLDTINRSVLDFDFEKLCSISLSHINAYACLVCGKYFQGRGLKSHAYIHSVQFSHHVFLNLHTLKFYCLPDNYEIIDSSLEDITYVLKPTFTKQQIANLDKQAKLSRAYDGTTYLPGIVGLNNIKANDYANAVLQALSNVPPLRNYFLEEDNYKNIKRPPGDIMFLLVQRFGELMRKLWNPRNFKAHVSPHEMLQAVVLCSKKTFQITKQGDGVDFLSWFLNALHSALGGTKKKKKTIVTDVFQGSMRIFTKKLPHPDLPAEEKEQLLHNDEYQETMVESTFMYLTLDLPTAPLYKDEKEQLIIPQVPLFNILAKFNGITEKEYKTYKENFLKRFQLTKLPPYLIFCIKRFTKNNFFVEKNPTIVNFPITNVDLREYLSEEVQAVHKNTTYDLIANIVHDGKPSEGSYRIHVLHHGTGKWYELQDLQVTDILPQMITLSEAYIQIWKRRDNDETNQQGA
Method in brief: as §1

USP4 = target: T4, USP4 (UniProt Q13107)
T4 sequence (whole entry): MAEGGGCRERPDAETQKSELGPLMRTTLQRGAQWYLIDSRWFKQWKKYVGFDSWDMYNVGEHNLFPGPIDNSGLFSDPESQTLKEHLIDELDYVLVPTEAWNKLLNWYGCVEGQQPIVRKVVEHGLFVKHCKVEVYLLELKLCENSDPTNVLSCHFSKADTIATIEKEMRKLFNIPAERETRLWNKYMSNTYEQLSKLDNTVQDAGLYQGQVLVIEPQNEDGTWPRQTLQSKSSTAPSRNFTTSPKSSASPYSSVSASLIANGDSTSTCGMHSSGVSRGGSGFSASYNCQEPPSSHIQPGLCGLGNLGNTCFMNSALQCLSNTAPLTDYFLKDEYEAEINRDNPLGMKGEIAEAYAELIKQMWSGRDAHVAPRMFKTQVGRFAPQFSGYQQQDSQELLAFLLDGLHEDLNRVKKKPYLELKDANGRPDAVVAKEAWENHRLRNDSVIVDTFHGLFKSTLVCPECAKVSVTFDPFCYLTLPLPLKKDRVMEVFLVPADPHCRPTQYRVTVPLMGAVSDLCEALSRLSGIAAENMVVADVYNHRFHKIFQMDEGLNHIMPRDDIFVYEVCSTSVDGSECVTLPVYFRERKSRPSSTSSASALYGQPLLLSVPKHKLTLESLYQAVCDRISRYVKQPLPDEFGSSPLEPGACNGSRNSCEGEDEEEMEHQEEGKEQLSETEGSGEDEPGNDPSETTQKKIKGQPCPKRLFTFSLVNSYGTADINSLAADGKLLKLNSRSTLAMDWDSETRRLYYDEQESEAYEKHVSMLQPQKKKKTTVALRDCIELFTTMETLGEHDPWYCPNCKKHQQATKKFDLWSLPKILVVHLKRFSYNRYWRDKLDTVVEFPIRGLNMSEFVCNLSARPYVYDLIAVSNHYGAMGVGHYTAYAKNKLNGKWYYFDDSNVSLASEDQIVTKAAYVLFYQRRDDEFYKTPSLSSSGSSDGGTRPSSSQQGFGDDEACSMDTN
Method in brief: as §1

Measured: log2 ratio of Biotin-Ahx-Ub-VS probe labelling

Cc1cc(C2CCCN2C(=O)CCl)nn1C.Cl (stereo not given)
inactive: USP34 -0.179 | USP36 -0.0531 | USP38 -0.227 | USP39 -0.281 | USP4 -0.154
